For 18 compounds, residual activity results are on record in ChEMBL document CHEMBL2218924, “A broad activity screen in support of a chemogenomic map for kinase signalling research and drug discovery” (Biochem J, 2013).

One may read the residual activity as the signal under treatment as a percentage of the control signal.

The target in the test is T1, Serine/threonine-protein kinase NLK (Homo sapiens) (UniProt Q9UBE8).
T1 sequence (whole entry): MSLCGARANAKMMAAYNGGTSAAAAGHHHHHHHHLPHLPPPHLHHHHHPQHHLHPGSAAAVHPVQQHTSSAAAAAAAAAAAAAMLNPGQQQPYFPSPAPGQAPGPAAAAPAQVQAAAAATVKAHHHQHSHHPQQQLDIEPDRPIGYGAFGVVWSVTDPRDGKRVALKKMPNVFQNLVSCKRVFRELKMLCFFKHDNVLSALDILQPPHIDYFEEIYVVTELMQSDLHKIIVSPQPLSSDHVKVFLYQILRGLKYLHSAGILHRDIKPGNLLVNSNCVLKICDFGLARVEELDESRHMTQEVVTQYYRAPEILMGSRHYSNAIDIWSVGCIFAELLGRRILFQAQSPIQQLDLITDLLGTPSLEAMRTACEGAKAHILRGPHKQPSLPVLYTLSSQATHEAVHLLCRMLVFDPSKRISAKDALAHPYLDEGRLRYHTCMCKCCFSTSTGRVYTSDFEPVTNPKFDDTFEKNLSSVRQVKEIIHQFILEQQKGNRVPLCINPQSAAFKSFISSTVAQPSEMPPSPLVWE
The following applies: at 1 µM.
As for `O=C1NC(=O)C(c2cn(CCCO)c3ncccc23)=C1c1cnccn1`, the residual activity was found to be 98%.
With `O=C(NC(NC(=S)Nc1ccc(F)c([N+](=O)[O-])c1)C(Cl)(Cl)Cl)C(c1ccccc1)c1ccccc1` (stereo not drawn), the residual activity was 103%.
The result for `CC(C)(C)n1nc(Cc2cccc3ccccc23)c2c(N)ncnc21` reads 44%; that for `Nc1ncnc2c1c(-c1ccc(Oc3ccccc3)cc1)cn2C1CCCC1`, 81%.
Take `COc1cc2nccc(Oc3ccc(NC(=O)Nc4cc(C)on4)c(Cl)c3)c2cc1OC`: the residual activity turned out to be 77%.
Consider `CC(C)c1nn(-c2c(Cl)cccc2Cl)c2nc(Cc3ccc(OCCO)cc3)[nH]c(=O)c12`, for which the residual activity is 88%.
`Cn1sc(=O)n(Cc2ccccc2)c1=O`: the residual activity was found to be 82%.
In the case of `Nc1ncnc2c1cnn2-c1ccccc1`, the residual activity was found to be 88%.
The result for `Cn1c2ccccc2c2c3c(c4c5ccccc5n(CCC#N)c4c21)CNC3=O` reads 50%.
The figure for `O=C1NC(=O)c2c1c1c3ccccc3[nH]c1n1cncc21` is 89%; for `COc1cc2c(cc1OC)-c1n[nH]c(Nc3cccc(F)c3)c1C2` it is 54%.
The result for `Nc1n[nH]c2nc3ccccc3nc12` reads 97%; that for `O=c1cc(N2CCNCC2)oc2c(-c3ccccc3)cccc12`, 99%; that for `CCCC(=O)Oc1ccc2[nH]c(C(=O)c3cc4ccccc4[nH]3)cc2c1`, 90%.
For `O=C1Nc2ccc(Cl)cc2/C1=C/c1cc(Cl)c(O)c(Cl)c1`, the residual activity was determined as 47%.
The figure for `COc1cc2nccc(Oc3ccc(NC(=S)NC(=O)c4ccccc4C)cc3)c2cc1OC` is 81%.
Regarding `O=C1Cc2c([nH]c3ccc(Br)cc23)-c2ccccc2N1`, the residual activity worked out at 83%.
The result for `NC(=O)Nc1sc(-c2ccc(F)cc2)cc1C(N)=O` reads 89%.
